# Test results taken from PubChem BioAssay AID463173 (ICCB-Longwood Screening Facility, Harvard Medical School, 2010).
# About 4,300 (8.3%) of roughly 52,000 compounds were called active. Cut-off read from the data, not from the text of the source: active = survival mostly below about 52% (no sharp cut-off); inactive = mostly above about 56%. The sample as a whole holds a higher share of actives than the screen did.
# Tested on: DeltatarO mutant
# Test: S. aureus survival, RN4220 and DeltatarO strains – OD600, teichoic acid synthesis inhibitors, primary screen (AID 463173)
# Conditions: S. aureus RN4220 wild type/DeltatarO growth, OD600, 18 h, stronger effect = lower value, screened at 18.75 µg/mL (by protocol)
row,Compound,survival
1,CCOCCCNC(=O)c1ccc2c(c1)NC(=O)C(CS(=O)(=O)Cc1ccc(F)cc1Cl)N2 (stereo not drawn),88% (inactive)
2,O=c1c2sc3ccccc3c2n(Cc2ccccc2)c(=O)n1CCc1ccccc1,71% (inactive)
3,Cc1cccc(/C=N/NC(=O)c2ccccn2)c1O,5% (active)
4,O=C(NCc1ccc(F)cc1)c1ccc(NC(=O)N2CC3CCCN3c3ccccc32)cc1 (stereo not drawn),113% (inactive)
5,O=C(NCc1nc(-c2ccccc2)no1)c1ccco1,68% (inactive)
6,CC(C)(C)C(=O)CNS(=O)(=O)c1ccc(S(=O)(=O)NC2CCCCC2)cc1,79% (inactive)
7,COc1cc(NC(=O)N2CCC(CN3CCc4ccccc4C3)CC2)cc(OC)c1,70% (inactive)
8,COc1ccc(-c2noc(CN3CCN(c4cccc(Cl)c4)CC3)n2)cc1,13% (active)
9,CSc1ccc(C2c3c(-c4ccccc4O)n[nH]c3C(=O)N2Cc2ccncc2)cc1 (stereo not drawn),70% (inactive)
10,COc1ccc(S(=O)(=O)NCCc2sc(C)nc2C)cc1F,88% (inactive)
11,CCOc1ccc(NC(=O)c2ncn(-c3ccccc3)n2)cc1,83% (inactive)
12,COc1ccc(CNc2nc(-c3ccc(OC)c(OC)c3)cc(C(F)(F)F)n2)cc1,11% (active)
13,CCOc1ccc(CN2C(=O)c3ccccc3C2C(=O)NCCc2ccc(OC)c(OC)c2)cc1 (stereo not drawn),88% (inactive)
14,O=C(CCn1nnc2ccccc21)N1CCC(O)(c2cccc(F)c2)CC1,81% (inactive)
15,Cc1ccc2onc(CNC(=O)Nc3cc(F)ccc3F)c2c1,49% (inactive)
16,COc1ccc(C2C=C(c3ccc(Cl)cc3)Nc3nc(-c4ccc(Cl)cc4)nn32)cc1 (stereo not drawn),38% (active)
17,CN1CCN(c2ccc(-c3nc(-c4ccccc4)no3)cc2[N+](=O)[O-])CC1,41% (active)
18,COc1ccc(Nc2c(-c3ccc(C)o3)nc3ccc(Cl)cn23)cc1,65% (inactive)
19,CC1CCC(NC(=O)c2ccc(CSc3nc4ccncc4n3Cc3ccc(F)cc3)cc2)CC1 (stereo not drawn),59% (inactive)
20,COc1ccc(C)cc1NC(=O)N(C(C)C)C1CCN(C(C)=O)CC1,75% (inactive)
21,COc1ccc(OC)c(C2C(C(=O)Nc3ccc(C)cc3C)=C(C)Nc3c(C(=O)Nc4ccc(F)cc4)cnn32)c1 (stereo not drawn),96% (inactive)
22,COc1ccc(-c2nnc(SCC(=O)Nc3ccc(Cl)cc3)s2)cc1,84% (inactive)
23,Cc1cccc(NC(=O)C(Cc2ccccc2)n2cccc2)c1C (stereo not drawn),75% (inactive)
24,Cc1ccc(-c2nc3n(n2)C(c2ccccc2Cl)C=C(c2ccc(Cl)cc2)N3)cc1 (stereo not drawn),95% (inactive)

row,Compound,survival
1,Cc1ccc(NC(=O)CCSc2nc(-c3ccco3)cc(C(F)(F)F)n2)cc1F,48% (inactive)
2,Cc1cc(=O)n(Cc2ccccc2)c2c1c(C)nn2-c1ccccc1,89% (inactive)
3,COc1ccc(CNC(=O)Cn2ncc3c(=O)oc4ccccc4c32)c(OC)c1,89% (inactive)
4,COc1cccc(-c2noc(COc3ccccc3Cl)n2)c1,81% (inactive)
5,CCSc1nn(CC(=O)Nc2ccc(C(=O)OC)cc2)c(N)c1S(=O)(=O)c1ccc(C)cc1,37% (active)
6,Cc1cccc(NC(=O)CSc2nc3ccccc3nc2N2CCC(C)CC2)c1,8% (active)
7,COc1ccc(CNC(=O)CCS(=O)(=O)c2ccc3c(c2)CC(C)N3C(=O)C2CC2)cc1 (stereo not drawn),95% (inactive)
8,CCOc1ccc(C(=O)Nc2cccc(-c3nc4cccnc4s3)c2C)cc1OCC,90% (inactive)
9,Cc1cc(C)c(NC(=O)C(C)n2nc(-c3ccc(C)c(C)c3)ccc2=O)c(C)c1 (stereo not drawn),63% (inactive)
10,O=C(CSc1nnc(Cc2ccccc2)n1Cc1ccccc1)NCc1ccco1,63% (inactive)
11,Cc1cccc(NC(=O)CSc2ccc(-c3ccccn3)nn2)c1,103% (inactive)
12,CCSc1nc2sc3c(c2c(=O)n1-c1ccc(C)c(Cl)c1)CCN(C(C)=O)C3,61% (inactive)
13,Cc1cccc(NC(=O)COc2ccc3oc4c(c3c2)CCCC4)c1,40% (active)
14,Cc1ccc(CNC(=O)COCc2cc(-c3ccc4c(c3)OCO4)on2)cc1,75% (inactive)
15,CCCNC(=O)Cn1c(=O)n(CC2CCC(C(=O)NC)CC2)c(=O)c2sccc21 (stereo not drawn),87% (inactive)
16,Cc1ccc(NC(=S)N(Cc2ccco2)Cc2cc3cc(C)c(Cl)cc3[nH]c2=O)cc1,82% (inactive)
17,CC(=O)c1cccc(NC(=O)[C@H](Cc2ccccc2)N2Cc3ccccc3C2=O)c1,67% (inactive)
18,COc1ccc(-c2cc(C(=O)NCc3ccc(C)cc3)c3cc(C(C)C)ccc3n2)cc1,76% (inactive)
19,COc1ccc(NC(=O)CN(C)S(=O)(=O)c2cnc[nH]2)cc1Cl,98% (inactive)
20,CCOC(=O)C1CCCN(C(=O)c2cc3c(=O)[nH]c4ccc(C)cc4c3s2)C1 (stereo not drawn),51% (inactive)
21,COc1cc(-c2nc3nc[nH]n3c2Nc2ccc(C(C)C)cc2)ccc1O,70% (inactive)
22,CCOc1ccc(C(=O)c2oc3ccccc3c2NC(=O)c2cc(=O)c3ccc(C)cc3o2)cc1,134% (inactive)
23,Cc1nc2cccnc2n1C1CCN(C(=O)Nc2ccc(Cl)cc2)CC1,81% (inactive)
24,Cc1cccc(CNC(=O)Cn2ccc3cc(S(=O)(=O)N4CCC(C)CC4)ccc32)c1,76% (inactive)

row,Compound,survival
1,COc1cc2c(cc1OC)C(CC(=O)Nc1ccccc1)C(=O)NN=C2C (stereo not drawn),103% (inactive)
2,CCCCNC(=O)c1ccc2c(=O)n(Cc3ccc(OC)cc3)c(=O)[nH]c2c1,68% (inactive)
3,Cc1ccc(C(=O)N(Cc2ccc(N(C)C)cc2)Cc2ccco2)cc1,73% (inactive)
4,CCCOc1cccc(C2c3c(oc4cc(C)c(C)cc4c3=O)C(=O)N2CCCN2CCOCC2)c1 (stereo not drawn),64% (inactive)
5,COc1cccc(N2CCN(c3ncc4c(n3)CCN(Cc3ccc(Br)cc3)C4)CC2)c1,79% (inactive)
6,Cc1ccc(-n2nc3c(N4CCC(C(=O)N5CCCCC5)CC4)nnc(C)c3c2C)cc1,85% (inactive)
7,Cn1c(=O)c2cc(C(=O)NCCCN3CCN(c4cccc(Cl)c4)CC3)sc2c2ccccc21,48% (inactive)
8,COc1ccc2cc(C(=O)NCc3ccc4c(c3)CCN4C(=O)c3ccc(F)cc3)[nH]c2c1,86% (inactive)
9,Cc1cc(C)c(NC(=O)CN2C(=O)C3(SCC(=O)N3c3ccc(F)cc3)c3ccccc32)c(C)c1 (stereo not drawn),74% (inactive)
10,CN1C(=O)N(C)C2(CC1(C)C)CC(C)(C)N(C)C(=O)N2C,102% (inactive)
11,O=C(CNS(=O)(=O)c1ccc(Br)s1)N1CCN(c2ccccc2F)CC1,36% (active)
12,COc1ccc(-c2nsc(NC(=O)c3oc4cc(C)c(C)cc4c3C)n2)cc1,67% (inactive)
13,COc1ccc(CCNC(=O)c2cc(=O)c3c(C)cc(C)cc3o2)cc1OC,57% (inactive)
14,CCOc1ccccc1N(CC(=O)N1CCc2ccccc2C1)S(=O)(=O)c1ccccc1,37% (active)
15,COc1cc2ccccc2cc1C(=O)Nc1ccc2oc(-c3cccc(C)c3)nc2c1,25% (active)
16,COc1ccc(-c2cn3c(n2)sc2cc(C(=O)NCCc4ccccc4)ccc23)cc1,86% (inactive)
17,Cc1cc(Nc2cccc(C(F)(F)F)c2)nc2ccc(NC(=O)c3ccc(N(C)C)cc3)cc12,55% (inactive)
18,Cc1nc2cc(-c3ccccc3)nn2c(C)c1CCC(=O)N1CCN(c2ccccc2)CC1,56% (inactive)
19,COc1ccc(C(=O)N2CCC(c3nc4ccccc4s3)CC2)cc1Cl,62% (inactive)
20,CCc1cccc(C)c1NC(=O)CN1CCCN(Cc2ccccc2Cl)S1(=O)=O,55% (inactive)
21,COc1cccc(N2CCN(C(=O)c3cnc4c(-c5ccc(F)cc5)c(C)nn4c3C)CC2)c1,-5% (active)
22,O=C(Cn1ccc2cc(S(=O)(=O)N3CCCCCC3)ccc21)NCc1ccccc1Cl,77% (inactive)
23,CCOc1cc(Cl)c(S(=O)(=O)n2cc(C)nc2CC)cc1Cl,3% (active)
24,Cc1ccccc1N1CCN(S(=O)(=O)c2ccccc2)CC1,28% (active)

row,Compound,survival
1,Cc1ccc(C(=O)Nc2ccc(S(=O)(=O)N3CCC(c4nc5ccccc5s4)CC3)cc2)cc1,61% (inactive)
2,O=C(O)c1cccc(N=C2NC(=O)C(CO)(CO)S2)c1,89% (inactive)
3,Cc1ccnc(NC(c2cc(C)ccc2O)c2ccc3cccnc3c2O)c1 (stereo not drawn),4% (active)
4,Cc1nc(-c2ccccc2)sc1-c1ccc(SCC(=O)NCc2ccc(F)cc2)nn1,53% (inactive)
5,c1csc(-c2nc3ccccn3c2Nc2ccc3c(c2)OCCO3)c1,89% (inactive)
6,CSc1nc(=O)c2c(n1C)NC(=O)CC2c1ccccc1OC(C)C (stereo not drawn),46% (inactive)
7,Cc1ccc(C(=O)N2CCC(C)CC2)cc1NC(=O)c1nsc2ccccc12,96% (inactive)
8,Cc1ccc2c(c1)sc1nc(=O)n(-c3ccc(Cl)cc3)c(=O)n12,59% (inactive)
9,CCOC(=O)C1CCN(C(=O)c2ccc(C)c(NC(=O)c3nsc4ccccc34)c2)CC1,88% (inactive)
10,CC(=O)N1CCOc2cc(S(=O)(=O)Nc3cc(C(F)(F)F)ccc3Cl)c(C)cc21,94% (inactive)
11,Cc1ccccc1CNC(=O)CN1C(=O)C2CCCCN2c2ccc(C(=O)N3CCCC3)cc21 (stereo not drawn),76% (inactive)
12,Cc1ccc(-c2noc(-c3cccnc3NCc3ccco3)n2)cc1,65% (inactive)
13,CCOc1ccc(Cn2c(-c3ccc(OCC)c(OC)c3)nc3ccccc32)cc1OC,79% (inactive)
14,COc1ccc(Cn2cc(S(=O)(=O)c3ccc(Cl)cc3)c(=O)c3cc4c(cc32)OCO4)cc1,58% (inactive)
15,Cc1ccc(-n2nnnc2CNC(=O)C(C)(C)C)cc1C,46% (active)
16,COC(=O)c1ccc(-c2nc3ccc(C)cc3o2)cc1,102% (inactive)
17,CCc1ccc(CN2CCC(C(=O)N(C)CCc3ccc(OC)c(OC)c3)CC2)cc1,81% (inactive)
18,Cc1ccc(C)c(NC(=O)CCc2c(C)n(C)c3cc(-c4ccccc4C)nn3c2=O)c1,63% (inactive)
19,COCCOC(=O)Cn1nnc2sc(-c3ccccc3)cc2c1=O,65% (inactive)
20,COc1ccc(Cn2c(CO)cnc2SCc2ccc(F)cc2)cc1,17% (active)
21,CCOc1ccc(CCNC(=O)CCN2N=C(c3ccc(OC)cc3)CCC2=O)cc1OCC,81% (inactive)
